# Experimental data taken from ChEMBL document CHEMBL3988442, “University of Dundee, Small-Polar-MMV Screening Library” (2021).
# The whole screen tested about 48,000 compounds, of which about 13,000 (27%) showed an effect of 50% or more. The list shows a part of the results.
# Tested on: Wolbachia pipientis
# Experiment: Anti-Wolbachia Cell-Based Screen
# Format: functional
# Parameters: scale not given: in the data most compounds retested in dose-response had high values
# Settings: 5 µM
row,Compound,Percent Effect [%]
1,Cc1nnc(NC(=O)N2CCN(Cc3ccc(F)cc3)C(=O)C2)s1,-5.387
2,CS(=O)(=O)NC[C@H]1OC[C@H]2CN(Cc3ccsc3)CC[C@H]21.O=C(O)C(F)(F)F,114.3
3,O=C(N[C@@H]1CN(Cc2ccsc2)[C@@H]2CCCO[C@@H]21)C1CC1,-8.929
4,Cc1nccn1C1CCCN(C(=O)c2cnn(C)c2C2CC2)C1 (stereo not given),89.3
5,Cc1cc(C)c(C(=O)N2CCOC(c3cccs3)C2)c(=O)[nH]1 (stereo not given),-5.418
6,CC[C@@H](CO)NC(=O)c1coc(COc2ccc(OC)cc2)n1,-6.129
7,COCCNC(=O)NCCS(=O)(=O)N1CCN(c2cccc(C)c2)CC1,9.148
8,CCCn1[nH]cc/c1=N\C(=O)CN1CCCC1Cn1cccn1 (stereo not given),-1.433
9,CC[C@@H]1N(Cc2nccs2)CCC[C@]12CCC(=O)N2CCOC.O=C(O)C(F)(F)F,100.4
10,CCSCCNC(=O)c1ccc(S(=O)(=O)N2C[C@@H]3C[C@H]2CN3)cc1,-8.721
11,Cc1nnnn1CCC(=O)N1CCC2(CCC(=O)N(CC3CC3)C2)CC1,115.6
12,O=C(c1ncoc1C1CCCO1)N1CCCC2(CCCCC2)C1 (stereo not given),-7.896
13,COCC(=O)N[C@H](C)c1onc(-c2ccccc2)c1C(=O)O,-4.041
14,COc1ccc(NC(=O)NCC(C)N2CCc3ccccc32)cc1 (stereo not given),6.782
15,CCn1cc(CN2CCCC(CO)(CCc3ccccc3)C2)c(C)n1 (stereo not given),-0.5849
16,Cc1noc(C)c1CN1CCN(c2ccnc(-c3ccccc3)n2)CC1,94.83
17,COCc1nc2n(n1)CCCC2Nc1nc(C)ns1 (stereo not given),-20.01
18,CCc1ccc(C(=O)N2CCCC(c3nn[nH]n3)C2)cc1 (stereo not given),6.219
19,CC(C)C(=O)N1CCCc2c(cnn2-c2ccccc2)C1,142.7
20,O=C(c1cccnc1)N1CC(S(=O)(=O)c2ccc(Cl)cc2)C1,139.6
21,NC(=O)c1cccc(CCNC(=O)N2Cc3ccccc3C2)c1,2.881
22,O=C(N[C@@H]1CC[C@@H](N2CCCC2)[C@@H]1O)c1cc2cccc(F)c2[nH]1,98.49
23,CCC[C@H]1CN(c2nccc(OC)n2)C[C@@H]1NC(=O)C1CCOCC1,-2.049
24,O=C(c1ccccc1-c1ccccc1)N1CCOC2(CNCCOC2)C1 (stereo not given),-21.41

row,Compound,Percent Effect [%]
1,CCc1ncc2c(n1)CN(c1nccc(C3CCCC3)n1)C2,14.73
2,COCC(=O)NCc1cccc(OCCN(C)C2CCOCC2)c1,-0.3867
3,Cc1nc[nH]c1CN1C[C@@H]2CC[C@H](C1)N(C(=O)CCNS(C)(=O)=O)C2,-6.405
4,CCn1ccnc1CN1CCC(Oc2cccc(F)c2)(C(=O)O)CC1,-6.452
5,Cc1noc(C)c1NS(=O)(=O)c1cc(C(=O)O)cc(Cl)c1Cl,3.53
6,C=Cn1ncc(CN2C[C@@H]3CCCN3C[C@@H]2Cc2ccccc2)c1C,-5.258
7,COc1cc(N2CC3(CCN(S(C)(=O)=O)C3)C2)ncn1.O=C(O)C(F)(F)F,-16.93
8,COc1cccc(CN2CCC3(CC2)CCN(c2ncc(C)cn2)C3)c1.O=C(O)C(F)(F)F,-9.924
9,FC(F)(F)C1CN(Cc2cccc(-c3ccccn3)c2)CCO1 (stereo not given),75.31
10,CN1CCN(C)C2(CCN(Cc3ccc(C4CCCCO4)o3)CC2)C1 (stereo not given),27.87
11,CC(=O)N1N=C(c2ccccc2)OC1C(=O)NCCOc1ccccc1 (stereo not given),130.7
12,C[C@@H](NC(=O)c1cnccn1)c1c(-c2ccc(F)cc2)noc1C(=O)O,0.3029
13,O=C(c1cc(C2CC2)[nH]n1)N1CCN(Cc2ccncc2)CC1,106.7
14,Cc1nn(C)cc1C(=O)N1CCCC(c2nccn2Cc2cscn2)C1 (stereo not given),27.14
15,CC(c1nc(C2CC2)no1)N1CCN(CCCN2CCCC2=O)CC1 (stereo not given),95.99
16,Cc1cccc(CN2CCC3(CC(C(=O)NCC(C)C)=NO3)C2)c1 (stereo not given),117.4
17,Cl.c1cnc(Nc2cc(CCC3CCCNC3)ccn2)cn1 (stereo not given),75.77
18,O=C1NCCO[C@H]2CN(C(=O)CC3Cc4ccccc4C3)CC[C@@H]12,-17.08
19,COCCN1CCCC(O)(CN2CCN(c3ncccc3C)CC2)C1=O (stereo not given),-16.41
20,CCN1CC(C(=O)N(C)Cc2ccon2)CC1=O (stereo not given),8.13
21,CCc1cc(C)nc(N2CCN(C(C)c3nc(C)no3)CC2)n1 (stereo not given),7.355
22,O=C(CCc1ccc(Br)cc1F)NS(=O)(=O)c1ccc2c(c1)OCCO2,-3.282
23,Cc1cccn2c(CNC(C)CCc3ccc(O)cc3)cnc12 (stereo not given),-2.833
24,CC(C)C1=NOC(c2nc(-c3cccc(Cl)c3)no2)C1 (stereo not given),-9.721

row,Compound,Percent Effect [%]
1,CNC(=O)c1cccc(CNC(C)c2cc(Cl)ccc2OC)c1 (stereo not given),8.961
2,CCCN(c1ccccc1C(=O)O)S(=O)(=O)c1ccc2ccccc2c1,-7.662
3,COc1ccccc1S(=O)(=O)N1CCN(C)[C@@H]2CS(=O)(=O)C[C@@H]21,-4.767
4,CCn1nc(C)c2ncnc(NCC(=O)N3CCOCC3)c21,4.727
5,COc1ccc(OC)c(NC(=O)c2c(C)cn(C)c2CC(=O)O)c1,111
6,Cc1ccc2nc(CN3CCCC3c3cccnc3)cc(O)c2c1 (stereo not given),7.141
7,CC(C)[C@@H]1CN(Cc2cnc(C3CCCCC3)nc2)C[C@H]1N(C)C,-9.184
8,CCn1cnnc1C1CCN(C(=O)COc2ccccc2OC)CC1,7.042
9,CC(C)CN1CCC(C(=O)NCCNC(=O)c2ccoc2)CC1,9.069
10,CN(C)C(=O)Cc1ccccc1NCc1cccc2cccnc12,-12.16
11,CSC(C)Cc1c(-c2ccccc2)ncn1CCCNc1cccnc1 (stereo not given),-5.851
12,CC(C)CN1CC(C(=O)N(C)CCc2cn[nH]c2)CC1=O (stereo not given),-9.129
13,N#Cc1cnc(N2CCC3(CC2)OCCO3)nc1N,125
14,COC1CN(C(=O)C2CC2)CCC(=O)N(C)c2ccccc21 (stereo not given),115
15,CC(CCN1CCn2nc(CNC(=O)N(C)C)cc2C1)c1ccccc1 (stereo not given),-9.419
16,CN(C)C(=O)N1CCc2c(nnn2C)C1COCc1ccccc1 (stereo not given),-4.916
17,CN1CCN(C2CCN(CCOc3ccc(C#N)cc3)CC2)C1=O,102.1
18,COc1ccc(-c2ccc(C(=O)NS(C)(=O)=O)c(F)c2)c(F)c1,2.644
19,Cn1cnnc1CN1CCC2(CCC(=O)N(Cc3ccccc3)C2)CC1,-10.98
20,O=C1CCC(=O)N1CCN1CCC(=Cc2ccccc2)CC1,-0.4568
21,Cl.c1cnc2c(c1)cc([C@H]1CCCO1)n2CCN1CCCC1,88.22
22,COc1cc(CN(C)C(=O)Cc2c(C)nn(C)c2C)ccc1OC(F)F,-29.22
23,COCc1nc2cc(NCc3scnc3C)ccc2o1,5.426
24,COCCN1CCC2(COCCN(Cc3ccc4c(c3)OCO4)C2)C1.O=C(O)C(F)(F)F.O=C(O)C(F)(F)F (stereo not given),1.486

row,Compound,Percent Effect [%]
1,CC(Cn1cccn1)NC(=O)Cc1cccs1 (stereo not given),8.385
2,CO[C@@H]1CC[C@H]2[C@H]1OCCN2C(=O)COc1ccc(C)cc1,102.2
3,CNS(=O)(=O)c1ccc(CNC(=O)c2cccc(C)n2)cc1,84.72
4,O=C(O)c1cccnc1CN1CCCCC1CCc1ccccn1 (stereo not given),108.5
5,CO[C@@H]1CCN(C(=O)c2cnoc2C)[C@H]1Cc1ccccc1,-17.67
6,Cc1cccc(C)c1OC1CN(Cc2cnc(N3CCCC3)nc2)C1,1.788
7,CCOc1ccc(C(=O)NCCCNc2ncccn2)cc1,-0.3981
8,Cc1[nH]ncc1C(=O)N1CCOC(c2cccs2)C1 (stereo not given),6.058
9,Cc1cccc(C(=O)N2CCn3cc(CNC(=O)CC4CC4)nc3C2)n1,2.995
10,CC(C)NC(=O)[C@H]1C[C@@H]2[C@@H](C1)OCCN2Cc1ccsc1.O=C(O)C(F)(F)F,9.511
11,Cc1cccc(CN2C(=O)CO[C@@H]3CN(C4CCOCC4)C[C@H]32)c1.O=C(O)C(F)(F)F,109.7
12,CN(C)CCN1C(=O)CCC12CCCN(C(=O)c1ccncc1F)C2.O=C(O)C(F)(F)F (stereo not given),122.1
13,Cc1nnc(NCC2(c3ccccc3)CCC2)c(C#N)c1C,7.557
14,CCOc1c(CNCCCn2ccnc2)cc(Cl)cc1OC.Cl.Cl,2.415
15,COc1ccc(C(N)c2cccc(S(C)(=O)=O)c2)cc1 (stereo not given),4.589
16,COc1cccc(CNC(=O)c2nc3c(o2)CN(S(C)(=O)=O)C3)c1,-11.41
17,Cc1cc(C(=O)N2CCCC(n3cncn3)C2)on1 (stereo not given),105.4
18,CN(Cc1cc(-c2ccccc2)no1)Cc1nccn1C,8.065
19,CCc1ccc(CCC(=O)NCc2nnc[nH]2)cc1,9.868
20,Cc1nc(Cc2ccccc2)nc2sc(C(=O)O)c(C)c12,95.86
21,O=C(O)C(F)(F)F.O=C([C@H]1C[C@H]2OCC[C@H]2N(Cc2ccco2)C1)N1CCCO1,11.53
22,CC(=O)Nc1ccc(CCC2(NC(=O)C3CCCO3)CCCCC2)cn1 (stereo not given),144.1
23,COc1ccc(-c2cn[nH]c2)cc1CNC1CCCC1,-15.21
